# From PubChem BioAssay (NCATS)
# Calls of active or inactive are those of the source. Calls follow the shape of the dose curve; as a rule, active = well fitted curve in the direction sought with a large enough effect; inconclusive = small, poorly fitted or top-dose-only effect, or another doubt; inactive = no such curve, though single readings can be large or run the other way.
# Molecular target: Thyrotropin receptor (Homo sapiens) (UniProt P16473)
# Experiment: qHTS Assay for Antagonists of the Thyroid Stimulating Hormone Receptor (AID 488980)
# Settings: TSHR-expressing cells, cAMP antagonist read-out; series mostly up to 57.5 µM
# In short: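 TSHR-HEK293 cells; 70 uM RO 20-1724 PDE inhibitor; compound + EC80 TSH (4 nM final); anti-cAMP cryptate antibody/cAMP-d2 in lysis buffer, 30 min RT; HTRF 665/620 nm read.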
# Chain of Thyrotropin receptor (Homo sapiens) (P16473 whole entry, looked up): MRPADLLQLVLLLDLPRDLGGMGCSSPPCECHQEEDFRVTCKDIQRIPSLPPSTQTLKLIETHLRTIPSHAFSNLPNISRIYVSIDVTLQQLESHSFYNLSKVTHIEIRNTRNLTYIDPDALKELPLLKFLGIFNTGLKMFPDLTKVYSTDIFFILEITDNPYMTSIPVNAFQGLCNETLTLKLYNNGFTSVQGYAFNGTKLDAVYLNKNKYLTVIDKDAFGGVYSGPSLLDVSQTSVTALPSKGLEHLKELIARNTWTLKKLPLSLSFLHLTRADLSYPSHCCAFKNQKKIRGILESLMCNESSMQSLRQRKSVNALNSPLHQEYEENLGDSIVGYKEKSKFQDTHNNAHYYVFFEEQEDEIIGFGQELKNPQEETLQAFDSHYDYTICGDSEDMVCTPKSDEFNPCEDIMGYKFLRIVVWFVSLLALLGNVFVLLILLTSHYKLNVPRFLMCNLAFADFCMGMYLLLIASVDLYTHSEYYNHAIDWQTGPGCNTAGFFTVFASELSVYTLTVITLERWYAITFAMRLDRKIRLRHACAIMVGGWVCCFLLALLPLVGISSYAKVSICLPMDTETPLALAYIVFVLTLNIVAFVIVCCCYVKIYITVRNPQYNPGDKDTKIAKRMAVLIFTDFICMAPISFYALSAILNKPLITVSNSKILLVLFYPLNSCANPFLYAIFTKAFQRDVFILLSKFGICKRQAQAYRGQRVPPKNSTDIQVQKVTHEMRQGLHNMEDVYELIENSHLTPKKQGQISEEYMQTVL
row,Structure (SMILES),outcome
1,CC(=O)N[C@@H](CS)C(=O)O,inactive
2,COC(=O)[C@@H]1[C@H]2C[C@H]3c4[nH]c5ccccc5c4CCN3C[C@@H]2CC[C@@H]1O,inactive
3,CCCNC(=O)NS(=O)(=O)c1ccc(Cl)cc1,inactive
4,CC(=O)c1ccc(S(=O)(=O)NC(=O)NC2CCCCC2)cc1,inactive
5,Clc1ccc(Cn2c(CN3CCCC3)nc3ccccc32)cc1,inactive
6,O=C(O)CCc1nc(-c2ccccc2)c(-c2ccccc2)o1,inactive
7,CC(C)NCC(O)COc1cccc2[nH]ccc12 (centres undefined),inactive
8,O=C1NCC2(CCN(CCc3ccccc3)CC2)O1,inactive
9,CC(=O)CCCCn1c(=O)c2c(ncn2C)n(C)c1=O,inactive
10,CN(C)CCC(c1ccccc1)c1ccccn1 (centres undefined),inactive
11,CC(C)OC(=O)C(C)(C)Oc1ccc(C(=O)c2ccc(Cl)cc2)cc1,inactive
12,O=c1c(-c2ccc(O)cc2)coc2cc(O)ccc12,inactive
13,CCN(CC)C(=O)c1ccc(O)c(OC)c1,inactive
14,CCN1CCC[C@H]1CNC(=O)c1cc(S(N)(=O)=O)ccc1OC,inactive
15,Cc1cccc(C)c1OCC(C)N (centres undefined),inactive
16,O=C1NC(=O)C(c2ccccc2)(c2ccccc2)N1,inactive
17,CCN(CC)CCOC(=O)c1ccc(N)cc1,inactive
18,COc1ccccc1N1CCN(CCCNc2cc(=O)n(C)c(=O)n2C)CC1,inactive
19,CCCCC1C(=O)N(c2ccccc2)N(c2ccccc2)C1=O,inactive
